# Source: PubChem BioAssay (Broad Institute)
# LGR2 inh – Drosophila LGR2 receptor signaling inhibition; inhibition, % at 9.99 µM; HEK293 LGR2, CRE-luciferase, bursicon-stimulated, 4 h; actives 0.35% (n = 380,000);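 active = drop in luminescence signal, shown as inhibition above about 50% in the replicate tests, limit read from the data, passing the limit was not always enough; inconclusive = probably only some replicates passing the limit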;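 also: agonist challenge used bursicon conditioned medium at about half maximal strength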
# RAD52 inh – inhibitors of human RAD52 DNA annealing | P43351 | inhibition, % at 18.7 µM | recombinant RAD52 DNA annealing, FRET fluorescence | AID 651710 | actives 0.46% (n = 360,000);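 active = every replicate showing at least 50% inhibition; inconclusive = mean inhibition at least 50% but not in every replicate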
# RAD54 branch – RAD54 (human) branch migration inhibition | Q92698 | RAD54 Holliday junction branch migration, FAM/BHQ fluorescence | inhibition, % at 10.4 µM | actives 0.14% (n = 360,000);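 active = mean normalized replicate activity at least 40 and at least half of replicates scoring 40 or more; inconclusive = only one of the two criteria met; inactive = mean below 40 and under half of replicates reaching 40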;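 also: 0% = median of neutral control wells and 100% = median of positive control wells; inhibitors cause a drop in the FAM fluorescence signal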
# Target sequence (Q92698 whole entry, looked up): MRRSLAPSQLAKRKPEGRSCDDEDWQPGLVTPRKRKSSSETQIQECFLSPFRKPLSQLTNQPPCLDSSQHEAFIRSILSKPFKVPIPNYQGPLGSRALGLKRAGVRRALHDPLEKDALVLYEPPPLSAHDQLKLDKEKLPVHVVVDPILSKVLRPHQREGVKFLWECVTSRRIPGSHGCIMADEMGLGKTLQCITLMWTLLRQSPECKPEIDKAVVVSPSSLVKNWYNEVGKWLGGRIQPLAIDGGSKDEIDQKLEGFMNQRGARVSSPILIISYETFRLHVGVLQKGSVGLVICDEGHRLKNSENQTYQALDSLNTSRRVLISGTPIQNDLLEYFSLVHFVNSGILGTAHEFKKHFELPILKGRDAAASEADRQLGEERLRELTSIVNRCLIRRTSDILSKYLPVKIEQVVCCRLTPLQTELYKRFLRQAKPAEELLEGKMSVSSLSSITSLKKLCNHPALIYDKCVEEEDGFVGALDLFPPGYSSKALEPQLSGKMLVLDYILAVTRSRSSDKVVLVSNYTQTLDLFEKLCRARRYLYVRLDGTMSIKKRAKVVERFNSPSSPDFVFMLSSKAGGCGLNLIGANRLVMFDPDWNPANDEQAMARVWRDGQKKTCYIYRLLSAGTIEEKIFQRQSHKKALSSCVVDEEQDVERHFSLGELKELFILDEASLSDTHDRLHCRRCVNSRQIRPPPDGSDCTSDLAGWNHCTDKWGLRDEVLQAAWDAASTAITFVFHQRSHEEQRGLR
# EWS-Fli block – blocks EWS/Fli oncoprotein-driven transcription | A673 NR0B1-luciferase reporter, viability-normalised | inhibition, % at 12.6 µM | actives 0.67% (n = 350,000);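 active = mean inhibition of at least 50% after viability correction, with every replicate also passing that limit; inconclusive = mean reaches 50% but only one of two replicates passes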;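 also: firefly luciferase signal divided by Alamar Blue viability fluorescence both relative to DMSO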
# F508del corr – correctors of CFTR F508del function in bronchial epithelial cells. CFBE cells, YFP halide quenching; stimulated with forskolin plus potentiator P3; % fluorescence drop versus neutral controls. activity (quench increase), % at 7.58 µM. actives 0.36% (n = 350,000). AID 720511;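 active = mean added fluorescence quench of at least 8% versus neutral control, with both replicates also reaching 8%; inconclusive = only one of the mean or replicate conditions met; inactive = mean below 8% and not both replicates reaching 8%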;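 also: cells transiently co-express mutant CFTR-F508del with the halide-sensitive YFP; corrector assay measuring rescue of mutant channel to the surface after 24 h compound exposure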
# GSIS activator – GLuc luminescence reporter in INS-1E cells, primary screen for activators of glucose-dependent secretion of insulin | INS-1E GLuc reporter insulin secretion, 2-3 h | activation, % at 16.6 µM | actives 0.61% (n = 370,000);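 active = lowest replicate activation of at least 40%, so every replicate reaches that level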;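 also: 0% = median of neutral control wells and 100% = median of IBMX positive control wells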
# DNA binder FP – binds DNA, flagging false RAD52 inhibitor hits; AC50, µM; actives 8% (n = 1,000); Salmon sperm DNA/acridine orange FP displacement, DNA binding; shares compounds with RAD52 inh; AID 652128;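 active = fitted half-maximal concentration for signal loss at or below twice the highest dose tested, in every separate run, actives reach about 64 µM in these data; inconclusive = runs disagree, or flat partial signal loss, or poor fit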
# * = called active by the depositor; i = inactive; ? = inconclusive; . = no result given; ! = a repeat was not active. Sampled rows, rich in hits. Any-hit rate of the full collection: about 1.8%.
SMILES,LGR2 inh,RAD52 inh,RAD54 branch,EWS-Fli block,F508del corr,GSIS activator,DNA binder FP
O=C(O)c1cc(-n2nnnc2SCc2ccc([N+](=O)[O-])cc2)ccc1Cl,-3,105*,-8,9,4,.,i
Cc1cccn2c(=O)c3cc(C(=O)NC(C)c4ccccc4)c(=N)n(CCCn4ccnc4)c3nc12 (stereo not drawn),-10,68*,.,22,0,4,i
CCCCCCCCCCCCCCCC[n+]1cccc(C(=O)N(CC)CC)c1,-2,88*,40,7,5,.,i
CCCCCc1cc(=O)oc2c(C(CCN3CCCC3)c3cc(OC)c(OC)c(OC)c3)c(OC)cc(OC)c12 (stereo not drawn),.,59*,7,18,2,.,i
COc1cc(/C=C/c2cc[n+](C)cc2)ccc1OCC(=O)Nc1ccc(Cl)c(Cl)c1,2,69*,-3,-5,3,-24,i
N#Cc1ccc(-c2ccc(C3[C@@H]4CN(C(=O)C5CCCC5)C[C@H]3N4)cc2)cc1 (stereo partly drawn),6,-7,.,3,1,9,.
COc1ccc(C(=O)NCCN(C)C)c2nc3ccccc3cc12,22,91*,.,45,15*,-11,25µM*
Cc1c(C(=O)Nc2ccc(S(=O)(=O)N(C)C3CCN(C)CC3)cc2)oc2c(Cl)cccc12,8,69*,9,47,-3,-5,i
COc1ccc2nc(NC3=NC(c4ccccc4)CC(=O)N3)nc(C)c2c1 (stereo not drawn),2,72*,.,-9,0,11,i
CCN(CC)CCNC(=O)C(=O)Nc1cc2c3c(c1)CC(=O)N3CCC2,-9,55*,-5,4,-4,23,i
O=C(NCc1ccc(F)cc1)N1CCN(C(=O)c2ccccc2)CC1,16,-12,1,-4,-1,-4,.
CC(NC(=O)CCc1ccccc1)c1ccc2c(c1)OCO2 (stereo not drawn),14,108*,4,6,3,-24,i
CC(C)CCNCC(O)CON=C1c2ccccc2-c2ccccc21 (stereo not drawn),10,66*,.,31,-5,9,i
CC(=O)c1ccc(-c2cnc3c(NC=O)cc(-c4ccc(S(C)(=O)=O)cc4)cn23)cc1,8,-57,-7,6,6,.,.
CCOc1cc(C(=O)O/N=C(\N)c2ccccn2)cc(OCC)c1OCC,-16,0,-13,-11,2,15,.
CCCc1nnc(NC(=O)CC(C)c2ccccc2)s1 (stereo not drawn),-3,-7,3,-4,-1,0,.
CN(C)CCN(C(=O)c1ccc2ccccc2c1)c1nc2cc3c(cc2s1)OCCO3,-16,69*,34,.,-2,32,i
CCN1CCN(Cc2ccc(NC(=O)c3ccc(C)c(NC(=O)c4nccnc4N)c3)cc2C(F)(F)F)CC1,39,67*,11,20,-1,18,i
COc1nc(N=C(N)N)nc2ccc(C)cc12,6,79*,.,-7,4,9,i
COc1ccc(-c2cc(NC=O)c3ncc(-c4cccc(C(F)(F)F)c4)n3c2)c(OC)c1,5,-41,-4,32,0,.,.
CCN(c1ccccc1)S(=O)(=O)c1ccc(C(=O)N(CCCN(C)C)c2nc3cc4c(cc3s2)OCO4)cc1,8,66*,20,6,-2,-43,i
CCc1ccc(CN(C(=O)c2cccs2)C2CCS(=O)(=O)C2)cc1 (stereo not drawn),14,-3,-5,0,5,36,.
CN(C)CCCNC(=O)c1ccc(-c2cc(O)c3ncccc3c2)cc1,1,101*,38,6,2,.,i
O=C(NC1=NCCS1)c1ccc(Cl)c(Cl)c1,-70,-2,-5,-34,2,-4,.
CCCCc1oc2ccccc2c1C(=O)c1cc(I)c(OCCN(CC)CC)c(I)c1,7,50*,2,5,.,.,i
SMILES,LGR2 inh,RAD52 inh,RAD54 branch,EWS-Fli block,F508del corr,GSIS activator,DNA binder FP
Cc1cccc(-c2ncc(CN3CCCC(CO)(Cc4cccc(Cl)c4)C3)cn2)c1 (stereo not drawn),4,-115,.,-2,2,-27,.
Cc1ccc(C2C(C(=O)c3ccco3)=C(O)C(=O)N2c2nnc(C)s2)cc1 (stereo not drawn),.,.,-7,.,.,.,.
CO[C@H]1CN(C)C(=O)c2cc(NC(=O)Nc3cccc(Cl)c3)ccc2OC[C@H](C)N(C)C[C@H]1C,2,21,9,5,1,-24,.
O=C(CC1CC1)N1CC2(C1)[C@@H](c1ccccc1)[C@H](CO)N2Cc1ccc(F)cc1,14,-15,.,0,2,-2,.
COc1cc2c(cc1OC)CN1CCc3cc(OC)c(OC)cc3C1C2 (stereo not drawn),-1,74*,84*,2,-2,8,i
O=C(Cc1ccccc1)N1CC(=O)N2[C@@H](CO)[C@@H](c3ccc(C#Cc4ccccc4)cc3)[C@@H]2C1,-13,9,.,.,2,-9,.
CCOc1cccc2sc(N(CCN(C)C)C(=O)c3cc4ccccc4cc3OC)nc12,5,64*,23,22,-1,-57,i
CC(=O)N(C)C[C@H]1Oc2ncc(C#C[C@@H](C)O)cc2C(=O)N([C@@H](C)CO)C[C@@H]1C,4,6,-3,-1,-1,15,.
COc1ccc(/C=C2\Sc3ccc(C(=O)NCCCN4CCCC4)cc3N(C)C2=O)cc1OC,-24,66*,24,8,4,5,i
CCN(CC)CCCNC(=O)c1csc(Nc2cccc3ccccc23)n1,4,92*,23,15,1,0,i
NN1C(=O)c2cccc3c(C(=O)O)ccc(c23)C1=O,9,.,-7,.,.,16,.
Cc1cc(C(C)(C)CC(C)(C)C)ccc1OCCOCC[N+](C)(C)Cc1ccccc1,38,91*,33,40,5,333*,?
COc1ccc(OC)c(N/C(N)=N/c2nc(C)cc(C)n2)c1,2,50*,-4,-4,8.9*,7,i
COc1ccc(CN(CCN2CCOCC2)C(=O)c2c(F)cccc2F)cc1OC,-25,-10,-2,-2,-2,31,.
CCN(CC)c1nc2c(c(=O)[nH]c(=O)n2C)n1Cc1ccccc1,-7,-4,0,9,3,38,.
Cc1ccc2c(c1)c1c3n2CCN(CC(O)CNC(C)C)C3CCC1 (stereo not drawn),-4,82*,?,12,2,6,i
Cc1cc(C)c(CN2CCN(CCCn3cnc(C(=O)Nc4ccc(C)c(C)c4)n3)CC2)c(C)c1,-8,56*,5,12,1,41,i
Cc1cc(N2CCN(C)CC2)nc2ccc(NC(=S)N3CCCCC3)cc12,-35,71*,43,-5,-1,6,i
COc1ccc(NC(=O)C2CCCO2)cc1Cl (stereo not drawn),.,.,-2,.,.,-8,.
CCCCCCCCCCCCCCCC[n+]1cccc2ccccc21,6,90*,.,89*,.,159*,32µM*
Cn1c(=O)c2cc(NC(=O)Cc3ccccc3F)ccc2n1C/C=C/c1ccccc1,-14,-42,-19,-8,-1,.,.
